# Bioassay records: PubChem, Broad Institute
# Only a sample is shown.
# aSyn UTR act – Activators via SNCA 5'UTR binding, MLPCN | 300,000 compounds, 7.1% hits | alpha-synuclein 5'UTR reporter, activators screen | activity score, % (tested at 7.5 µM), hits read low; in the data active = activity score below about -60%
# Numbers stand for hits; n = inactive.
SMILES,aSyn UTR act
CC(C)c1ccc(CNNC(=O)c2ccccc2)cc1,-105
O=C(N/N=C/c1ccc(N2CCOCC2)cc1)c1cccs1,-179
Cc1c(/C(O)=C2/C(=O)C(=O)N(CCN3CCOCC3)C2c2cccs2)cnn1-c1ccccc1 (stereo not drawn),-155
COc1ccc(NC(=O)Nc2ccc3nccnc3c2)cc1,-122
O=C(Nc1ccc2c(c1)C(=O)OC2)c1ccc(F)cc1F,-63
CC(NC(=O)Nc1ccc(Br)cc1)C(C)(C)C (stereo not drawn),-77
CSc1nnc(-c2ccccc2N=Cc2c(C)[nH]n(-c3ccc4ccccc4c3)c2=O)c(=O)[nH]1,-73
O=C(CC1SC(N2CCCC2)=NC1=O)Nc1ccc(C(=O)Nc2ncccc2O)cc1 (stereo not drawn),-266.3
CC(=O)c1cnc(Nc2cccc(Cl)c2Cl)s1,-92
O=C(CCS(=O)(=O)c1ccc(Br)cc1)Nc1ccc2c(c1)OCO2,-64
CCC1(C)Cc2c(sc3nc(SC)n(Cc4ccccc4)c(=O)c23)CO1 (stereo not drawn),-117.6
COc1ccc(/C=N/n2c(N)nc(-c3ccccc3)c2-c2ccccc2)cc1,-63
Cc1nc(C(=O)NNC(=O)c2c(-c3c(Cl)cccc3Cl)noc2C)cs1,n
CCOc1ccc(Nc2c3ccccc3nc3ccccc23)cc1,-94
COc1cc(CNc2ccc(CNc3ncn[nH]3)cc2)ccc1OCc1ccccc1,-117
CSc1ccc(/C=C/C(=O)c2c(O)cc(C)oc2=O)cc1,-117
Cc1cc(C(=O)COc2ccccc2C(N)=O)c(C)n1C1CC1,-76
O=C(NC1CCCCC1)c1ccc2c(c1)OCCO2,-82
Cc1ccc2ccc3ccc(C)nc3c2n1,n
Cc1ccc(NC(=O)C2C3C=CC4(CN(Cc5cccnc5)C(=O)C24)O3)cc1 (stereo not drawn),-80
CN(Cc1nccn1C)C(=O)c1ccc2nc(Cc3ccccc3F)oc2c1,-126.3
CCCCN(CC)S(=O)(=O)c1ccc(C(=O)Nc2nnc(-c3ccccc3Cl)o2)cc1,n
Cc1cc(C(=O)COc2cccnc2[N+](=O)[O-])c(C)n1-c1ccccc1,n
CCOc1ccccc1-c1nc(-c2cccc(Br)c2)no1,-134.8
Cc1c(C(C)(C)C)sc(=NC(=O)c2ccccc2O)n1C,-125.5
SMILES,aSyn UTR act
O=C(NCCSc1ccccc1)c1ccc(Br)cc1,-67
Cc1cnc(NC(=O)CCc2ccccc2)s1,-383
O=C(Nc1ncc([N+](=O)[O-])s1)c1ccccc1Br,-126
Nc1ccccc1NC(=O)c1ccccc1N,-139
CCc1ccc(-c2csc(NC(=O)C3=NN(c4ccccc4)C(=O)CC3)n2)cc1,-97
COc1ccccc1C(NC(C)=O)c1cc(Cl)c2cccnc2c1O (stereo not drawn),n
c1ccc(-n2nnnc2Oc2ccc(-c3nnco3)cc2)cc1,-62
Cc1cc(=O)[nH]c(N/N=C/c2cc(C)n(CC(F)(F)F)c2C)n1,-89
COc1ccc(N(CC(=O)Nc2cc(Cl)ccc2OC)S(=O)(=O)c2c(C)noc2C)cc1,n
Cc1cc(/C=N/NC(=O)c2cccs2)c(C)n1-c1cnccn1,-170
Cn1cc(NC(=O)OCc2ccc(Cl)cc2)c(C(F)(F)F)n1,-109
CC(=O)COc1ccc2cc(-c3ccccc3)c(=O)oc2c1,-64
CCN1CCc2c(sc(NC(=O)c3ccc4ccccc4c3)c2C(N)=O)C1,-193.8
CCn1ncc(/C=N\NC(=O)c2csc3ccccc23)c1C,-66
COc1ccc(-n2c(C)cc(/C=C3\SC(=S)NC3=O)c2C)cc1,-152
Cc1nc(-c2ccccn2)sc1C(=O)Nc1ccc(F)cc1F,-127
CCOC(=O)c1cc2c(nc1NC(=S)NCc1ccccc1)CCCC2,-107
Cc1cccc2sc(N(CCCN(C)C)C(=O)c3ccc4ncsc4c3)nc12,-91.9
O=c1c2[nH]c3ccccc3c2ncn1CCC1=CCCCC1,-120.7
CC(C)(C)c1ccc(OCc2ccc(C(=O)Nc3cccnc3)o2)cc1,-169.5
Cc1ccc(NC(=O)c2ccc(OC(=O)c3ccco3)cc2)cc1,-121.8
CCCC(=O)N/C(N)=N/c1nc2ccccc2o1,-121
Cc1cc(/C=C2/NC(=O)N(c3ccccc3)C2=O)c(C)n1-c1cccnc1,-149
O=C(CCSc1ccccc1)N1CCN(c2ccccc2)CC1,-137
CC1CCc2nc(NC(=O)CN3CCOCC3)sc2C1 (stereo not drawn),-91.9
SMILES,aSyn UTR act
COc1cc2ccccc2cc1C(=O)NCC(c1cccs1)N(C)C (stereo not drawn),-106
O=C(/C(=C/c1ccc(Cl)cc1)c1nc2ccccc2[nH]1)c1cccs1,-178
Cc1ccc(NC(=O)c2cnccn2)c(Br)c1,-87
COc1cc(C2=NOC(C(=O)Nc3ccc4c(c3)OCO4)C2)cc(OC)c1OC (stereo not drawn),-64.4
CC(=O)O[C@@]12CO[C@@H]1C[C@H](O)[C@@]1(C)C(=O)[C@H](O)C3=C(C)[C@@H](OC(=O)[C@H](O)[C@@H](NC(=O)OC(C)(C)C)c4ccccc4)C[C@](O)([C@@H](OC(=O)c4ccccc4)[C@H]21)C3(C)C,n
Cc1cc(-c2ccc(N3CCOCC3)cc2)nc2ccccc12,-307
O=C1C[C@H]2[C@H](CO)[C@@H](OC(=O)c3ccc(-c4ccccc4)cc3)C[C@H]2O1,-87
CC(C)(C)SCCNC(=O)Nc1ccccc1,-87.0
Cc1cc(NC(=O)c2ccc3nc(C)sc3c2)no1,-122.8
Cc1cccc(/C(N)=N/OC(=O)c2ccc3c(c2)OCO3)c1,-115.9
Cc1ccc2oc(-c3cccc(NC(=S)NC(=O)c4cccs4)c3)nc2c1,-153
O=C(Nc1ccc(Cl)cc1)Nc1ccccc1CC[N+](=O)[O-],-96.8
